Results as given in PubChem BioAssay (EPA / NIEHS).
Where “and” joins values, the source holds several entries; their conditions need not be identical. Identical values can stand only once. Records with an inconclusive call do not appear. More than one record can exist for a structure, and the calls need not agree. Calls of active or inactive are those of the source. The calls were made as follows, unless noted: active = hit-call score of the fitted dose curve at least 0.9, where 1 is the maximum; inactive = score below 0.9.

Assays:
[1] = target: Nuclear respiratory factor 1 (Homo sapiens) (UniProt Q16656); assay: ATG_NRF1_CIS: Attagene CIS-FACTORIAL HepG2 Assay for human Nuclear Respiratory Factor 1 (NRF1) Orphan Gene (AID 2282987); conditions: HepG2 NRF1 cis-element reporter, Attagene multiplex; actives raise or lower the signal
Chain of Nuclear respiratory factor 1 (Homo sapiens) (Q16656 whole entry, looked up): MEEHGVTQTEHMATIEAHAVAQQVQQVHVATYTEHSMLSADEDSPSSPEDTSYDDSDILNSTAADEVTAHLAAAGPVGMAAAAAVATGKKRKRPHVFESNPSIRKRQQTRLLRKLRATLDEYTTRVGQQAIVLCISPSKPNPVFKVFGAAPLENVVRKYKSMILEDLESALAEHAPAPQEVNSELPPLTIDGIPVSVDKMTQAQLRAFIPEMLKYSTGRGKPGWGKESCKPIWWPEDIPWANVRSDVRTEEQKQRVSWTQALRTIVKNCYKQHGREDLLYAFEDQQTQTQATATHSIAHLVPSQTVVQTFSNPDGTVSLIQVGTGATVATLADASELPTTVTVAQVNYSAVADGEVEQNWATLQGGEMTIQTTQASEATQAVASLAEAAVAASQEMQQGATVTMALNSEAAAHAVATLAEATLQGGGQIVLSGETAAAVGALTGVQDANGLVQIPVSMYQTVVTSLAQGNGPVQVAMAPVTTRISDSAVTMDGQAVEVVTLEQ
How it was run: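 Transcriptional reporter readout, one component of a 52-endpoint multiplexed HepG2 panel. Exposure 24 h; mRNA detected via RT-PCR and fluorescent capillary electrophoresis; fitting in both directions against DMSO.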

[2] = ATG_NFI_CIS: Attagene CIS-FACTORIAL HepG2 Assay for human Nuclear Factor I (NFI) (AID 2282989); conditions: HepG2 cis-regulatory reporter, NFI response element transcription; actives raise or lower the signal
How it was run: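 Reporter transcripts were measured by RT-PCR with fluorescent primer extension and capillary electrophoresis 24 h post-treatment. HepG2 cells carried transiently transfected cis-regulated reporter constructs reporting endogenous factor activity; gain or loss fitted against DMSO baseline.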

[3] = target: Myc proto-oncogene protein (Homo sapiens) (UniProt P01106); assay: ATG_Myc_CIS: Attagene CIS-FACTORIAL HepG2 Assay for human Myelocytomatosis (Myc) Proto-Oncogene Transcription Factor (AID 2282990); conditions: HepG2, Attagene cis-reporter transcription factor activity; actives raise or lower the signal
Chain of Myc proto-oncogene protein (Homo sapiens) (P01106 whole entry, looked up, the tested form may be a part): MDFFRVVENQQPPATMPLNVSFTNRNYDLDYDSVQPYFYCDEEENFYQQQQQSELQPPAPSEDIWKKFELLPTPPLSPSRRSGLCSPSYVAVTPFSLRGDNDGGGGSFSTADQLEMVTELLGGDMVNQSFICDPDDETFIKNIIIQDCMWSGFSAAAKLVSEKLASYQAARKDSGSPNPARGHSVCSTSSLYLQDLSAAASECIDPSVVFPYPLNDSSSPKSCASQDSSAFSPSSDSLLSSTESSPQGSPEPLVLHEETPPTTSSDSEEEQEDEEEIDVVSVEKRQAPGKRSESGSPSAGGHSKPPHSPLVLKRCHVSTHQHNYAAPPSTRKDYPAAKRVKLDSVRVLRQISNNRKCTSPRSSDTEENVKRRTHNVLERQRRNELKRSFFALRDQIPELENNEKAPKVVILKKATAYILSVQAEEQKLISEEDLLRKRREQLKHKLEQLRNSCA
How it was run: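 Fluorescence intensity of reporter-specific cDNA fragments, separated by capillary electrophoresis, gives the signal. Transfected HepG2 cells carrying cis-promoter reporter constructs are incubated with compound for 24 h; DMSO serves as baseline.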

[4] = ATG_NF_kB_CIS: Attagene CIS-FACTORIAL HepG2 Assay for human Nuclear Factor Kappa B (NF-kB) (AID 2282991); conditions: HepG2 Attagene cis-factorial NF-kB reporter mRNA; actives raise or lower the signal
How it was run: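 HepG2, transient multi-reporter transfection, cis promoter elements (endogenous TFs). 24 h exposure. Total RNA → RT → PCR → 6-FAM label → HpaI → CE. Gain/loss vs DMSO.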

[5] = ATG_NRF2_ARE_CIS: Attagene CIS-FACTORIAL HepG2 Assay for human Nuclear Factor Erythroid 2 Related Factor 2 (NFR2) response to Antioxidant Response Elements (ARE) (AID 2282992); conditions: HepG2 Attagene ARE/NRF2 reporter, transcription factor activity; actives raise or lower the signal;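 as to AC50: reporter mRNA level measured by RT-PCR and capillary electrophoresis fluorescence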
How it was run: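 HepG2 cells transiently transfected with multiplexed cis-regulated reporter transcription units measure endogenous transcription factor activity. Reporter mRNA at 24 h is quantified by RT-PCR, fluorescent labelling and capillary electrophoresis, with bidirectional fitting relative to DMSO.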

[6] = ATG_Oct_MLP_CIS: Attagene CIS-FACTORIAL HepG2 Assay for human Octamer-Binding Transcription Factor (Oct) (AID 2282993); conditions: HepG2 Attagene cis-factorial Oct reporter, mRNA; actives raise or lower the signal
How it was run: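 Readout is reporter transcript level from RT-PCR with fluorescent primer extension and capillary electrophoresis, fitted in both directions against DMSO. Transfected HepG2 reporter units report endogenous factor activity after 24 h dosing.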

[7] = target: Cellular tumor antigen p53 (Homo sapiens) (UniProt P04637); assay: ATG_p53_CIS: Attagene CIS-FACTORIAL HepG2 Assay for human p53 Transcription Factor (AID 2282994); conditions: HepG2 p53 cis-element reporter, Attagene mRNA; actives raise or lower the signal
Chain of Cellular tumor antigen p53 (Homo sapiens) (P04637 whole entry, looked up): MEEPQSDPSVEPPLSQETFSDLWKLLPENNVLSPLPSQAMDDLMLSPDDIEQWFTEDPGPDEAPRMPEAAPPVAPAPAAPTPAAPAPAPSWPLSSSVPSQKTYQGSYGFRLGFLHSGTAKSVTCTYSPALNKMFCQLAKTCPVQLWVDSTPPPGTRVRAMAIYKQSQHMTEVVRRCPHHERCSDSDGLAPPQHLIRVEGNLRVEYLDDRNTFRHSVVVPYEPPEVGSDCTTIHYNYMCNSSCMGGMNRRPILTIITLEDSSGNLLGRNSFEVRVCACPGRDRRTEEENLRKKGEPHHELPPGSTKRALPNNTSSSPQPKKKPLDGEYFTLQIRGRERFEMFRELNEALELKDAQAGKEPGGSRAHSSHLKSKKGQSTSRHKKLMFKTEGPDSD
How it was run: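 HepG2 cells transiently transfected with multiplexed cis-regulated reporter transcription units read endogenous TF activity. After 24 h compound exposure, reporter mRNA was quantified by RT-PCR, fluorescent labelling, HpaI digestion and capillary electrophoresis; bidirectional fits versus DMSO baseline.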

[8] = BSK_3C_TissueFactor: BioMAP Diversity Plus: 3C Assay for Tissue Factor Biomarker Activity (AID 2282997); conditions: BioMAP 3C HUVEC, tissue factor biomarker readout; actives raise or lower the signal
How it was run: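 Values derive from bidirectional curve fitting against DMSO of Tissue Factor ELISA signals, taken 24 h after dosing primary human umbilical vein endothelial cells.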

[9] = BSK_3C_uPAR: BioMAP Diversity Plus: 3C Assay for Urokinase-type plasminogen activator receptor (uPAR) Biomarker Activity (AID 2282998); conditions: BioMAP 3C HUVEC, uPAR biomarker ELISA; actives raise or lower the signal
How it was run: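 Cell-surface uPAR on HUVEC (3C system) read by ELISA at 24 h post-treatment, with DMSO as baseline and fitting in both directions. Parallel cultures stained with SRB to flag overt cytotoxicity.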

[10] = BSK_3C_VCAM1: BioMAP Diversity Plus: 3C Assay for Vascular cell adhesion molecule 1 (VCAM1) Biomarker Activity (AID 2282999); conditions: BioMAP 3C HUVEC, VCAM1 ELISA, cytokine-stimulated; actives raise or lower the signal
How it was run: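 Human umbilical vein endothelial cells (3C system), biomarker read by ELISA 24 h after dosing; bidirectional fit against DMSO baseline. Cytotoxicity tracked by SRB total-protein staining in parallel cultures at biomarker time.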

[11] = BSK_4H_Eotaxin3: BioMAP Diversity Plus: 4H Assay for Eotaxin 3 Biomarker Activity (AID 2283000); conditions: primary human endothelial cells (HUVEC); actives raise or lower the signal
How it was run: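 Endothelial primary cells (human umbilical vein) exposed to compound for 24 h. ELISA detection of Eotaxin-3.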

[12] = target: human Peroxisome Proliferator-activated Receptor delta (PPARd), PPARD (gene 5467) (UniProt Q03181); assay: ATG_PPARd_TRANS: Attagene TRANS-FACTORIAL HepG2 Assay for human Peroxisome Proliferator-activated Receptor delta (PPARd) (AID 2283002; active = hit-call score of the fitted dose curve at least 0.9, where 1 is the maximum)
Chain of human Peroxisome Proliferator-activated Receptor delta (PPARd), PPARD (gene 5467) (Q03181 whole entry, looked up, the tested form may be a part): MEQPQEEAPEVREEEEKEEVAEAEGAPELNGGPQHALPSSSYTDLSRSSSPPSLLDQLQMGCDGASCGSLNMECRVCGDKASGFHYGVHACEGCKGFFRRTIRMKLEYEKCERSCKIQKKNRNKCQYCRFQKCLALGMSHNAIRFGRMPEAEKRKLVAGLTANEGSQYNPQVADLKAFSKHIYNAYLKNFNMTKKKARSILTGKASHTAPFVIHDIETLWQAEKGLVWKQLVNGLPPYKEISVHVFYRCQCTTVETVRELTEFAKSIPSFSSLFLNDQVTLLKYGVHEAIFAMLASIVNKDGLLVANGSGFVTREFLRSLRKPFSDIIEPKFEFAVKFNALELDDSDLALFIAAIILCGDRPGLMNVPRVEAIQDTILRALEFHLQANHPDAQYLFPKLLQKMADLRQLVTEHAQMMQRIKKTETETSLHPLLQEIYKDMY
How it was run: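 Fluorescence from capillary electrophoresis of labelled RT-PCR reporter fragments gives the signal; DMSO sets baseline. Cells: HepG2 transiently carrying GAL4-UAS reporter units plus chimeric nuclear receptor-Gal4 proteins, exposed to chemicals for 24 h.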

[13] = read-out: Intercellular Adhesion Molecule 1 (ICAM1), ICAM1 (gene 3383); assay: BSK_3C_ICAM1: BioMAP Diversity Plus: 3C Assay for Intercellular Adhesion Molecule 1 (ICAM1) Biomarker Activity (AID 2283003); conditions: primary human endothelial cells (HUVEC); actives raise or lower the signal
How it was run: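 Human vascular endothelial primary cells, 3C conditions, 24 h treatment. ICAM-1 by ELISA.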

[14] = target: human Retinoic Acid Receptor beta (RARb), RARB (gene 5915) (UniProt P10826); assay: ATG_RARb_TRANS: Attagene TRANS-FACTORIAL HepG2 Assay for human Retinoic Acid Receptor beta (AID 2283004; active = hit-call score of the fitted dose curve at least 0.9, where 1 is the maximum)
Chain of human Retinoic Acid Receptor beta (RARb), RARB (gene 5915) (P10826 whole entry, looked up, the tested form may be a part): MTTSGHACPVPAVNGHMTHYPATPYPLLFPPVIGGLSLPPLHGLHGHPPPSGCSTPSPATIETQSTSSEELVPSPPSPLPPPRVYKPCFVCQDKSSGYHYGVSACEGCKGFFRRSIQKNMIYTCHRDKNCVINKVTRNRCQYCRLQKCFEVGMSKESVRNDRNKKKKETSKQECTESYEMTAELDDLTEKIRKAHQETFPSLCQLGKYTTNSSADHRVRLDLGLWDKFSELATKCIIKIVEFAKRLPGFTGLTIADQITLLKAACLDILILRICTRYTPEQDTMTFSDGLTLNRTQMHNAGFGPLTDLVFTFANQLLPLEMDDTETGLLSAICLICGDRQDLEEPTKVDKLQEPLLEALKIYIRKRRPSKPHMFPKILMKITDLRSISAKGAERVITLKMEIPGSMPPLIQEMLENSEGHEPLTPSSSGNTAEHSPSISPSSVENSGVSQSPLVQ
How it was run: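 HepG2, transient MRTU transfection, NR–Gal4 chimera, 24 h treatment; RT-PCR plus CE fluorescence detection of reporter mRNA; gain of signal vs DMSO.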

[15] = target: Retinoic acid receptor alpha (Homo sapiens) (UniProt P10276); assay: ATG_RARa_TRANS: Attagene TRANS-FACTORIAL HepG2 Assay for human Retinoic Acid Receptor alpha (RARa) (AID 2283005; active = hit-call score of the fitted dose curve at least 0.9, where 1 is the maximum)
Chain of Retinoic acid receptor alpha (Homo sapiens) (P10276 whole entry, looked up, the tested form may be a part): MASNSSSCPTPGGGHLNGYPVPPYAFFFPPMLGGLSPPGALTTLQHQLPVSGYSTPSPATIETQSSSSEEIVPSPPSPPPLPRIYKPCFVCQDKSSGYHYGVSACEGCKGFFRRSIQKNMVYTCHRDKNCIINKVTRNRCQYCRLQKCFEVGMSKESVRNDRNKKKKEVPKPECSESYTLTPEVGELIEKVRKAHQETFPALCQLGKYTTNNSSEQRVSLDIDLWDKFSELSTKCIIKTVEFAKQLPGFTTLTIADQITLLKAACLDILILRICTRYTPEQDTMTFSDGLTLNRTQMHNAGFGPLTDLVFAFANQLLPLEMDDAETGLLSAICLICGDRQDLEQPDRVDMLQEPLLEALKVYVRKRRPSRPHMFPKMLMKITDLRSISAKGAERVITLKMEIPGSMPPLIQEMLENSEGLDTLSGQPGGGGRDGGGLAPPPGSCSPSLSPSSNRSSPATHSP
How it was run: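 HepG2 transiently transfected with multiplex GAL4-UAS reporter units including a human RARa–GAL4 chimera; 24 h compound exposure. Reporter mRNA quantified by RT-PCR, 6-FAM labeling and capillary electrophoresis; gain of signal versus DMSO.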

[16] = BSK_3C_Proliferation: Cell Proliferation Assessment in the BioMAP Diversity Plus: 3C Assay (AID 2283006); conditions: primary human endothelial cells (HUVEC);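 as to AC50: potency may reflect either rise or fall in cell number versus DMSO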
How it was run: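 Proliferation of human vascular endothelial primary cells after 48 h dosing, quantified as SRB-stained protein at 560 nm relative to DMSO.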

[17] = target: Peroxisome proliferator-activated receptor gamma (Homo sapiens) (UniProt P37231); assay: ATG_PPARg_TRANS: Attagene TRANS-FACTORIAL HepG2 Assay for human Peroxisome Proliferator-activated Receptor-gamma (PPARg) (AID 2283007; active = hit-call score of the fitted dose curve at least 0.9, where 1 is the maximum)
Chain of Peroxisome proliferator-activated receptor gamma (Homo sapiens) (P37231 whole entry, looked up): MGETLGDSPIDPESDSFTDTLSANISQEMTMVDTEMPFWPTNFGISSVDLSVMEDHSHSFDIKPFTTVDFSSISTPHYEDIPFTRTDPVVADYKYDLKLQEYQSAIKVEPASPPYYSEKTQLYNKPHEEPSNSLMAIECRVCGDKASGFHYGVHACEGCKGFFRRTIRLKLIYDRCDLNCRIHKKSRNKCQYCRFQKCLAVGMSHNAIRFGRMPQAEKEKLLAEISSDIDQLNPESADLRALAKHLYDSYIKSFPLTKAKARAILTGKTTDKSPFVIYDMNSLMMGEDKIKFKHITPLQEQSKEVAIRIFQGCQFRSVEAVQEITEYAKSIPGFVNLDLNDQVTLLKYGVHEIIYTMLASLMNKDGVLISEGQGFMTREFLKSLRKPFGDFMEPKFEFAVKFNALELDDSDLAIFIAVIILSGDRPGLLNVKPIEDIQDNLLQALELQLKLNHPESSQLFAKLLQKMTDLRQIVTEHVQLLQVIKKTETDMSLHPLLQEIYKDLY
How it was run: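 Multiplexed reporter transcription units in HepG2, 24 h dosing, reporter transcripts quantified by fluorescent RT-PCR and capillary electrophoresis. Increase over DMSO scored.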

[18] = target: Nuclear receptor subfamily 1 group I member 2 (Homo sapiens) (UniProt O75469); assay: ATG_PXR_TRANS: Attagene TRANS-FACTORIAL HepG2 Assay for human Pregnane X Receptor (PXR) (AID 2283008; active = hit-call score of the fitted dose curve at least 0.9, where 1 is the maximum)
Chain of Nuclear receptor subfamily 1 group I member 2 (Homo sapiens) (O75469 whole entry, looked up, the tested form may be a part): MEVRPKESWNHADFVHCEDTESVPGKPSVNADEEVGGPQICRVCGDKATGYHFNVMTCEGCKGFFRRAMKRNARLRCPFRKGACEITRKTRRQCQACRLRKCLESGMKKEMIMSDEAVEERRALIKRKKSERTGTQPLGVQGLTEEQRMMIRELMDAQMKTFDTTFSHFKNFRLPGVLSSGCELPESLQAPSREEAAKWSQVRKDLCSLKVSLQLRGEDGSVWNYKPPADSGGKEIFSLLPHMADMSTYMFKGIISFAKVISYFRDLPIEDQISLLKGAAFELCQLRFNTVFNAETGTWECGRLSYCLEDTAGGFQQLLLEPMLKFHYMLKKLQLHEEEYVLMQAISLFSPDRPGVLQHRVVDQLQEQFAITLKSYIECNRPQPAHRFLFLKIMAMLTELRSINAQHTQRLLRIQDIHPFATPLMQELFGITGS
How it was run: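 HepG2 cells transiently transfected with multiple reporter units, here a PXR-GAL4 chimera driving a GAL4-UAS reporter; 24 h compound exposure. Reporter mRNA measured by RT-PCR, FAM labelling and capillary electrophoresis; gain of signal fitted against DMSO baseline.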

[19] = target: human Retinoic Acid Receptor gamma (RARg), RARG (gene 5916) (UniProt P13631); assay: ATG_RARg_TRANS: Attagene TRANS-FACTORIAL HepG2 Assay for human Retinoic Acid Receptor gamma (RARg) (AID 2283009; active = hit-call score of the fitted dose curve at least 0.9, where 1 is the maximum)
Chain of human Retinoic Acid Receptor gamma (RARg), RARG (gene 5916) (P13631 whole entry, looked up, the tested form may be a part): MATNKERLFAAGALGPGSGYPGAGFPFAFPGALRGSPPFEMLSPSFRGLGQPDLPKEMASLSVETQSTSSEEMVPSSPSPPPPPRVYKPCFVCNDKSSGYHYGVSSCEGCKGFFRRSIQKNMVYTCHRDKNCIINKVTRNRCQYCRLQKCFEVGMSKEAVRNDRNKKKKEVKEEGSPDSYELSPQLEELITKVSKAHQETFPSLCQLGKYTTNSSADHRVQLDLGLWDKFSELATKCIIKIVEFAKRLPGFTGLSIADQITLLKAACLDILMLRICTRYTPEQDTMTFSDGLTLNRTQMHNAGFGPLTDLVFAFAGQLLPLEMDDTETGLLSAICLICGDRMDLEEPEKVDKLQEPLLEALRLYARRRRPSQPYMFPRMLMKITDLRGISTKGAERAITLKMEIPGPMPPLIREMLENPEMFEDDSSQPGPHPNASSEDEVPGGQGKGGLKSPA
How it was run: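 HepG2, RARg-GAL4 TRANS system, 24 h exposure; reporter mRNA by RT-PCR + CE fluorescence; increase over DMSO.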

[20] = target: human Peroxisome Proliferator-activated Receptor alpha (PPARa), PPARA (gene 5465) (UniProt Q07869); assay: ATG_PPARa_TRANS: Attagene TRANS-FACTORIAL HepG2 Assay for human Peroxisome Proliferator-activated Receptor alpha (PPARa) (AID 2283001; active = hit-call score of the fitted dose curve at least 0.9, where 1 is the maximum)
Chain of human Peroxisome Proliferator-activated Receptor alpha (PPARa), PPARA (gene 5465) (Q07869 whole entry, looked up, the tested form may be a part): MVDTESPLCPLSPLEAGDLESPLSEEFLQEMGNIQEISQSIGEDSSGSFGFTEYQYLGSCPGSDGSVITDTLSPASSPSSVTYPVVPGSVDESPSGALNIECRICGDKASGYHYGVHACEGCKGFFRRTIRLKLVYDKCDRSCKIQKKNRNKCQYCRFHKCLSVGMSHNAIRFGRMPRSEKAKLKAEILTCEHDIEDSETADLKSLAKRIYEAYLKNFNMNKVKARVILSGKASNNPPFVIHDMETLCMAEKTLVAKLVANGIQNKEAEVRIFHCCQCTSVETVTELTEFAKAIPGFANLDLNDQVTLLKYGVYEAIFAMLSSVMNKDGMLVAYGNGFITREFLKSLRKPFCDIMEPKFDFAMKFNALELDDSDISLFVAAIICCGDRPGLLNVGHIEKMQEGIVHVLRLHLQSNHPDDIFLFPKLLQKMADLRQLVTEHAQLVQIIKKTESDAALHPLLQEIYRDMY
How it was run: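 Measures transcriptional activity of an exogenous chimeric PPARa-Gal4 protein in transiently transfected HepG2 cells after 24 h dosing. Reporter mRNA quantified via RT-PCR and capillary electrophoresis; DMSO served as negative control.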

Measured: AC50

C#C[C@]1(O)CC[C@H]2[C@@H]3CCC4=CC(=O)CC[C@@H]4[C@H]3CC[C@@]21C
active: [5] 100 µM and 79.6 µM | [8] 15.3 µM | [9] 5.42 µM | [16] 4.1 µM | [18] 26.6 µM
inactive: [1] | [2] | [3] | [4] | [5] | [6] | [7] | [10] | [11] | [12] | [13] | [14] | [15] | [17] | [18] | [19]

NC(=O)N(O)[C@@H]1C=C[C@H](Oc2cccc(Oc3ccc(F)cc3)c2)C1
inactive: [1] | [2] | [3] | [4] | [7] | [8] | [9] | [10] | [11] | [20] | [12] | [13] | [14] | [19]
active: [5] 20.6 µM | [6] 33 µM | [16] 9.97 µM | [17] 10.1 µM | [18] 7.33 µM

C[C@@H]1C[C@H]2[C@@H]3CCC4=CC(=O)C=C[C@]4(C)[C@@]3(F)[C@@H](O)C[C@]2(C)[C@@]1(O)C(=O)COP(=O)(O)O
inactive: [1] | [2] | [3] | [4] | [5] | [6] | [7] | [8] | [9] | [10] | [11] | [20] | [12] | [13] | [16] | [17] | [18]
active: [11] 8.66 µM
